Screening data deposited in PubChem BioAssay by several laboratories.
Most compounds without a hit are left out; they make up all but 3.5% or so of the library.
M1 PAM: positive allosteric modulators of human M1 muscarinic receptor. CHO-K1 hM1, Fluo-8 calcium fluorescence, ACh EC20; 0% = ACh EC20, 100% = maximal ACh. activation, % at 3 µM. actives 0.088% (n = 360,000). AID 588819; in the data active = activation above about 19%, passing the limit was not always enough
M1 antag: blocks human M1 muscarinic receptor; inhibition, % at 3 µM; actives 1.3% (n = 360,000); P11229; AID 588852; CHO-K1 hM1, Fluo-8 calcium fluorescence, ACh EC80 antagonist;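 active = percent inhibition above its own plate's cutoff, namely the mean of that plate's compound wells plus 3 SD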;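 note: peak over basal fluorescence ratio during 140 s after agonist addition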
CHRM1 agonist: agonists of human M1 muscarinic receptor. activation, % at 3 µM. actives 0.33% (n = 360,000). AID 588814. CHO-K1 hM1, Fluo-8 calcium fluorescence, agonist mode; 0% DMSO, 100% acetylcholine EC100;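 active = activation above the run's mean compound activation plus 3 SD, cut at about 16% in these data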;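 note: peak over basal fluorescence ratio within a 140 s kinetic read after compound addition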
SKN-1 block: C. elegans SKN-1 inhibition | C. elegans VP596 Pgst-4::GFP/RFP ratio, acrylamide-induced, 24 h | actives 0.49% (n = 360,000) | inhibition, % at 21.8 µM | AID 624304;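 active = interference check ratio from 0.5 to 1.5 plus GFP to RFP signal ratio inhibition reaching or exceeding a fixed threshold, cut at about 30% in these data, passing the limit was not always enough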
ATG4B inh: inhibitors of human ATG4B cysteine protease; Q9Y4P1; ATG4B cleavage of LC3-PLA2, NBD-HPC fluorescence, 1 h; inhibition, % at 8.33 µM; actives 0.51% (n = 340,000); AID 504462; in the data active = inhibition above about 40%
Target sequence (Q9Y4P1 whole entry, looked up): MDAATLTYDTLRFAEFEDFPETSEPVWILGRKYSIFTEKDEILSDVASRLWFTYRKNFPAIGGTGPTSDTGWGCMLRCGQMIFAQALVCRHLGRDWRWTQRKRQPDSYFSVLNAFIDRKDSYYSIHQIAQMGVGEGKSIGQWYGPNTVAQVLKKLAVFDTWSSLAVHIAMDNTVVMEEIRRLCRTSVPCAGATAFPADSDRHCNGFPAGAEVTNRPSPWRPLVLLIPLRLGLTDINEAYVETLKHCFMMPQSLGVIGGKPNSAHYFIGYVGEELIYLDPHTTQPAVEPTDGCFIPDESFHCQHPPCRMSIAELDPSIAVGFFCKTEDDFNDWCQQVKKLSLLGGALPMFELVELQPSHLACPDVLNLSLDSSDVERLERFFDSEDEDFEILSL
Myeloid diff MLP: promotes myeloid progenitor differentiation | actives 1% (n = 360,000) | ER-HoxA9 myeloid progenitors, lysozyme-GFP differentiation, flow cytometry | calls only at 10 µM | AID 624256;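 active = normalized GFP-positive differentiation at or above the plate's own cutoff, the solvent-only control mean plus 3 SD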;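 note: cells exposed to compound for four days before flow analysis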
Myeloid diff CP1: promotes myeloid progenitor differentiation; shares compounds with Myeloid diff MLP; ER-HoxA9 myeloid progenitors, GFP/Mac1 double-positive flow; calls only; actives 2% (n = 2,300); AID 651706;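 active = share of green or green-and-red cells above 9 and 9% in run 1 or 4 and 3% in run 2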
GFP autofluor: compound fluorescence in myeloid differentiation counter-screen; shares compounds with Myeloid diff MLP; ER-HoxA9 myeloid progenitors, no estrogen, GFP autofluorescence flow cytometry; vehicle wells 0%, positive control 100%; fluorescence response, % (no concentration beside the values); actives 7.4% (n = 2,300); AID 651707;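 active = over 5% cells positive for green fluorescent reporter, or over 2% positive for both it and APC stain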
Each line names hits and unclear results; the compound was inactive in the other large screens (follow-up assays come after a bar, where shown).

CN(c1ccccc1)c1ccc(/C=C(/CCC(=O)O)c2nc3ccccc3s2)cc1[N+](=O)[O-]	none
COC(=O)[C@@]12C[C@@H](CC(=O)NCc3ccc(C)o3)C(=O)N(CCc3ccc(OC)c(OC)c3)C1=CCC(C)(C)C2	none (no result: M1 PAM, M1 antag, CHRM1 agonist, ATG4B inh)
CN(C)S(=O)(=O)c1cccc(C(=O)NC(=S)N(CCC#N)Cc2cccnc2)c1	none | Myeloid diff CP1 inactive | GFP autofluor inactive
CN(CC(=O)Nc1cc([N+](=O)[O-])ccc1Cl)Cc1ccc(Br)cc1	none | Myeloid diff CP1 inactive | GFP autofluor inactive
CN(C)c1nc(N)c(C#N)c(C#N)c1C#N	none
COc1cccc(CNc2nc3cc(-c4ccc(F)cc4)sc3c(=O)n2C)c1	none (no result: ATG4B inh)
Cn1c(=O)c2c(ncn2Cc2nnc(N)s2)n(C)c1=O	none
Cc1ccc(S(=O)(=O)NCC(=O)NCC(=O)N2CCN(c3ncccn3)CC2)cc1C	none
CCCC(=O)Nc1cc(-c2nc3ncccc3o2)ccc1C	none (no result: Myeloid diff MLP) | Myeloid diff CP1 inactive | GFP autofluor inactive
Cc1ccc(C)c(N2CCN(S(=O)(=O)c3ccc4c(c3)CCN4C(=O)CCC(=O)O)CC2)c1	none
O=[N+]([O-])c1ccc(/C=N/Nc2ccc3ccccc3c2)o1	Myeloid diff MLP active | Myeloid diff CP1 inactive | GFP autofluor 8.1
O/C=c1\ccc2cccc3nc(C(F)(F)F)nc1c23	none | Myeloid diff CP1 inactive | GFP autofluor inactive
COc1cc(O)c(C(CC(=O)N2CCOCC2)c2ccc(N(C)C)cc2)c(OC)c1 (centres undefined)	none
CC(C)(C)n1nnnc1C(c1ccnc2ccccc12)N1CCN(C/C=C/c2ccccc2)CC1 (centres undefined)	none (no result: ATG4B inh)
CC(C(=O)NC(C)(C)C)N(Cc1cccs1)C(=O)CCN1CCc2ccccc21 (centres undefined)	none
CCN(CC)CCSc1nnc2c3cc(F)ccc3n(Cc3ccccc3)c2n1	none
N=c1c2c(n(Cc3ccccc3)c3c1CCC3)CCC2	Myeloid diff MLP active | Myeloid diff CP1 inactive | GFP autofluor inactive
CCOC(=O)c1ccc(NC(=O)c2nc[nH]c2C(=O)N(C)CCO)cc1	Myeloid diff MLP active (no result: ATG4B inh) | Myeloid diff CP1 inactive | GFP autofluor inactive
Cc1ccc(NC(=O)CSc2ccccc2)cc1S(=O)(=O)N1CCCCC1	none
O=C(NCc1ccccc1Cl)c1ccc2sc([C@@H]3O[C@H](CO)[C@H](O)[C@H](O)[C@H]3O)nc2c1	none (no result: ATG4B inh)
CCOc1c2ccc(C(=O)NCc3ccc(OC(F)(F)F)cc3)cc2nn1CC	none
COC(=O)C1C2CCCCC1C(=O)O2 (centres undefined)	none
CC1(OC(=O)C2CCCC2)C(=O)C=C2C=C(c3ccsc3)OC=C2C1=O (centres undefined)	none
COC(=O)CCC(=O)OC1(C)C(=O)C2=CN(CCc3ccccn3)C(c3ccc(OC)cc3)=CC2=C(Br)C1=O (centres undefined)	none
